In PubChem BioAssay (NCI):
About 83,000 compounds went through this panel and 20% of them were active in at least one assay; those are over-represented in the sample as a whole.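 Plates (96-well) were seeded with cells, treated with compound at one concentration, and incubated for 48 hours before percent growth was determined.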 Active and inactive are the calls of the source. Rule for the calls: active = growth percent below 10; inactive = the rest.

System: SN12C renal
Assay: NCI-60 one-dose screen, 48 h (100 = growth as untreated, 0 = no growth, -100 = all killed)
Details: 10 µM unless noted

Q: NS(=O)(=O)c1ccc(Nc2nc(N/N=C/c3c[nH]c4ccccc34)nc(Nc3ccccc3)n2)cc1 was tested. Which growth did it give?
A: Its growth is 40.2% (inactive).

Q: With CCc1cccc2c3c(sc12)C(c1ccc(OC)cc1)C(C#N)=C(/N=C/c1ccc(Cl)cc1)O3 (configuration not stated) as the molecule, how does the growth read?
A: The growth was 41.8% (inactive).

Q: Which growth does the source give for Cn1ccnc1C(=O)/C=C/c1ccc(CNC(=O)c2ccc(F)cc2)cc1 here?
A: The growth was 20% (inactive).

Q: N#Cc1cccc(NC(=O)c2cc(-c3ccc(F)cc3F)ccc2O)c1 was tested. Which growth did it give?
A: Its growth is 4.45% (active).

Q: O=S(=O)(NCCCNc1nccc(-c2[nH]c(-c3ccccc3)nc2-c2ccc(Cl)c(O)c2)n1)c1cccc2ccccc12 was tested. Which growth did it give?
A: Its growth is 24% (inactive).

Q: Which growth does the source give for CC1(C)[C@@H](O)CC[C@]2(C)[C@H]3CC[C@@H]4[C@H]5[C@H](C(=O)/C=C\c6ccncc6)CC[C@]5(O)CC[C@@]4(C)[C@]3(C)CC[C@@H]12 here?
A: The growth was 75.1% (inactive).

Q: For CS(=O)(=O)Nc1cc(-c2ccc3ncc(C#N)c(N[C@H](CO)c4ccccc4)c3c2)cnc1Cl, which growth is on record?
A: Its growth is 31.1% (inactive).

Q: Which growth does the source give for O=C(CSc1nc2ccccc2c(=O)n1-c1ccccc1)Nc1ccc(-c2nc3ccc([N+](=O)[O-])cc3[nH]2)cc1 here?
A: The growth was 72.4% (inactive).

Q: For Oc1cccc2ccc(-c3nnc(SCc4ccc(O)c5ncccc45)n3-c3ccccc3)nc12, which growth is on record?
A: The growth was 20% (inactive).

Q: With C=CCn1c(SCC(=O)Nc2ccc(C(=O)/C=C/c3ccc(C)cc3)cc2)nnc1-c1c[nH]c2ccccc12 as the molecule, how does the growth read?
A: Its growth is 83.6% (inactive).

Q: With C[C@@H](Nc1c(C#N)cnc2ccc(-c3cnc(Cl)c(NS(C)(=O)=O)c3)cc12)c1ccccc1 as the molecule, how does the growth read?
A: The growth was 9.48% (active).

Q: How did the growth turn out when CCN(CC)c1ccc(NC2=C(Cl)C(=O)c3nc(C)ccc3C2=O)cc1 was run?
A: The growth was 64% (inactive).
